# ALOX12 inhib: 12-hLO (ALOX12) enzyme inhibition | purified 12-hLO, xylenol orange hydroperoxide absorbance | AID 1452 | P18054 | 0.12% of 150,000 active | Potency, µM (top dose mostly 57.1 µM), for the others: at the top dose activity change, negative = inhibition, most hits filed as inhibitors; note: nearly all actives have a fitted effect of over 55% in size
# Target sequence (P18054 whole entry, looked up): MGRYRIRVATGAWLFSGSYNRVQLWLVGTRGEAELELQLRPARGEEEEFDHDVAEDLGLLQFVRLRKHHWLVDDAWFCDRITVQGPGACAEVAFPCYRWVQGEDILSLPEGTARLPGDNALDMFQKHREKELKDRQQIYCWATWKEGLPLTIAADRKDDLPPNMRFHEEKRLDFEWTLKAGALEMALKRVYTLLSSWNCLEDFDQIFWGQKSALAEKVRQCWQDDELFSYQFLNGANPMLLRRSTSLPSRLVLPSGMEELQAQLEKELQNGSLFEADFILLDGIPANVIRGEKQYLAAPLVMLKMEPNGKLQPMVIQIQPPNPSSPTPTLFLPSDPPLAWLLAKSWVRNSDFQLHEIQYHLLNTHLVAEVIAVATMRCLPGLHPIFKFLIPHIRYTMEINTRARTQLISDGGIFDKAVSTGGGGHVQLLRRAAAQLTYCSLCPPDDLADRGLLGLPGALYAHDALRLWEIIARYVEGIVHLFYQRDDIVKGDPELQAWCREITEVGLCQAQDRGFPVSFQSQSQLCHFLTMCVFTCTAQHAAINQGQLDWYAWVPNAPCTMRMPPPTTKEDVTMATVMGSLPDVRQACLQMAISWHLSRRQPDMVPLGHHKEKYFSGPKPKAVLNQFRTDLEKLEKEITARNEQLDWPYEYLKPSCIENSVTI
#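 Lipoxygenase turnover measured by absorbance at 573 and 405 nm after Fe-XO development. Human 12hLO 150 nM, arachidonate 40 uM, pH 7.0 Hepes buffer with detergent; 15 min compound preincubation, 30 min reaction.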
# 15-hLO-2 inh: 15-hLO-2 (ALOX15B) enzyme inhibition | Potency, µM (series often up to 57.1 µM), for the others: at the highest dose activity change, negative = inhibition, most hits filed as inhibitors | 0.56% of 110,000 active | purified 15hLO-2, xylenol orange hydroperoxide absorbance | O15296; note: nearly all actives have a fitted effect of over 60% in size
#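 Enzyme 50 nM, AA 45 uM, 25 mM Hepes pH 7.5 + 0.01% Triton X-100; cpd preinc 15 min RT, rxn 90 min RT; stop/detect with 200 uM XO + 300 uM Fe(II) in 50 mM H2SO4, 30 min; A573/A405.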
# * marks the source's active call; other numbers are inactive results; ? = inconclusive; . = not tested or not shown; [ ] = remark or other dose. Shown is part of a subset that was picked to be rich in hits. Calls come from the whole dose curve; as a rule, active = well fitted curve in the direction sought with a large enough effect; inconclusive = small, poorly fitted or top-dose-only effect, or another doubt; inactive = no such curve, though single readings can be large; an effect the other way counts as inactive or inconclusive. % is set by controls: 0 for no effect and ±100 for the full control effect; potency is the fitted concentration of half-maximal effect.
SMILES,ALOX12 inhib,15-hLO-2 inh
O=[N+]([O-])c1cc(Cc2cc([N+](=O)[O-])c3cccnc3c2O)c(O)c2ncccc12,-7%[11.4 µM],25%[11.4 µM]
Cc1ccc(N=Nc2c(O)c(S(=O)(=O)O)cc3cc(S(=O)(=O)O)ccc23)c(C)c1,-7%[11.4 µM],-13%[11.4 µM]
S=C(NCc1ccc(Cl)cc1)Nc1ccc(Cl)cc1Cl,-3%,.
COc1ccc2c3c(cccc13)C(=O)N(O)C2=O,-2%,.
C[N+](C)(C)CCN[N@@+]1(C)CCCc2ccccc21,4%[11.4 µM],-20%[11.4 µM]
O=C(O)c1cc(S(=O)(=O)Nc2cccc(Cl)c2)ccc1O,0%,.
CCN1CCN(c2nc3ccccc3nc2C(C#N)S(=O)(=O)c2ccc(C)cc2)CC1 (centres undefined),0%,-10%
CCc1ccc(N2CSC3=C(C#N)C(c4cccs4)CC(=O)N3C2)cc1 (centres undefined),?,20µM*
Cc1ccc(S(=O)(=O)c2c(N)n(/N=C/c3ccco3)c3nc4ccccc4nc23)cc1C,?,13µM*
COc1ccc(/C=N/NC(=S)NCc2ccccc2)cc1OC,-6%,.
COC(=O)CC1c2ccccc2C=C(/C=C/c2ccc3c(c2)OCO3)N1C(=O)OC (centres undefined),-11%[11.4 µM],.
CN1/C(=C\C(=S)NC(=O)c2cccc(Br)c2)C(C)(C)c2ccccc21,14µM*,.
CCOc1ccc(-c2cc(C(=O)N/N=C/c3ccc(O)c(OC)c3)[nH]n2)cc1,2%,.
O=C(O)/C=C\c1ccc(O)c(O)c1,4%[25.6 µM],-3%[25.6 µM]
COc1ccc(NC(=O)CSc2ccc3c4c(cccc24)C(=O)c2ccccc2-3)cc1,0%,16µM*
N#C/C(=C\c1c[nH]c2ccccc12)C(=O)c1ccc(O)c(O)c1,4µM*,-29%
CCc1cccc(NC(=O)CSC2=NS(=O)(=O)c3ccccc32)c1,0%,5µM*
Cc1ccc(NC(=S)NC(=O)c2ccc(-c3ccc(Cl)cc3)o2)c(O)c1,-5%,.
O=C(O)c1c(Cl)c(Cl)c(Cl)c(Cl)c1-c1c2cc(I)c(=O)c(I)c-2oc2c(I)c(O)c(I)cc12,?,7.9µM*
CCOC(=O)Cc1csc(NC(=O)NC2(C(F)(F)F)Oc3cc(Cl)c(Cl)cc3O2)n1,?,10µM*
Cc1ccc(S(=O)(=O)C(C#N)c2nc3ccccc3nc2N2CCCC2)cc1 (centres undefined),28µM*,?
O=C(O)c1ccc(Cl)c(S(=O)(=O)Nc2ccccc2)c1,-3%,.
O=C1/C(=C\c2ccco2)SC(=S)N1c1ccccc1,-26%,.
COC1C=CO[C@@]2(C)Oc3c(C)c(O)c4c(O)c(c(C=NN5CCN(C)CC5)c(O)c4c3C2=O)NC(=O)/C(C)=C\C=CC(C)C(O)[C@@H](C)C(O)C(C)[C@H](OC(C)=O)C1C (some centres undefined),-26%,20µM*
O=C(CCc1ccccc1)NNC(=S)NC(=O)c1ccccc1,-12%,-10%
SMILES,ALOX12 inhib,15-hLO-2 inh
O=C1CC(c2nc3ccccc3[nH]2)CN1c1ccccc1 (centres undefined),6%,0%
CCOC(=O)c1c(-c2ccc(C)o2)csc1NC(=O)CN1CCOCC1,-2%,0%
O=C(O)C[C@@H]1CCCc2ccccc2[C@H]1O,-4%,-5%
CCC(c1ccc(O)cc1)C(CC)c1ccc(O)cc1 (centres undefined),-23%,?
C[N+]1=C(/C=C/Nc2ccccc2Cl)C(C)(C)c2ccccc21,0%,.
COc1ccccc1/C=C\C=N\n1c(C2CCCCC2)n[nH]c1=S,-9%,13µM*
COc1ccc(CCN2C(=O)CC(Nc3ccc(N4CCOCC4)cc3)C2=O)cc1OC (centres undefined),?,25µM*
O=C1O/C(=C\Br)CC[C@@H]1c1cccc2ccccc12,-3%,?
COc1cc(C(=O)O)ccc1O,0%,.
O=S(=O)(O)c1ccc(N=Nc2ccccc2)cc1,2%[11.4 µM],3%[11.4 µM]
OC[C@@H]1O[C@H](O)[C@@H](Cl)[C@H](O)[C@@H]1O,-4%,4%
Nc1ccc(N=Nc2ccc(-c3ccc(O)cc3)cc2)c2ccc(S(=O)(=O)O)cc12,-7%[11.4 µM],2.5µM*
O=C(O)c1cc(S(=O)(=O)Nc2ccc(O)cc2)ccc1Cl,-5%,.
CCc1ccc(C2CC(=O)N3CN(c4ccccc4)CSC3=C2C#N)cc1 (centres undefined),?,7.9µM*
Oc1ccc(/C=C\c2cc(O)cc(O)c2)cc1,-15%,-14%
COc1ccc(NC(=S)NCCc2c[nH]c3ccc(OC)cc23)c(OC)c1,-22%,?
Fc1ccc(NC(=S)NCCc2ccccc2)c(F)c1F,16µM*,?
Cc1ccc(NC(=O)CN2C(=O)S/C(=C/c3ccc(-c4cc(C(=O)O)ccc4C)o3)C2=O)cc1C,-25%,20µM*
COC(=O)C1=C(C(=O)OC)[C@@H]2N(Cc3ccccc3)c3ccccc3[C@@]23C[C@@H](C(=O)OC)N(S(=O)(=O)c2ccc([N+](=O)[O-])cc2)C3=N1,3%[11.4 µM],.
CCn1c2ccccc2c2cc(NC(=O)c3ccc(Br)o3)ccc21,-7%,3.2µM*
O=C(c1ccc(Cc2nc3ccccc3[nH]2)cc1)N1CCCCC1,-1%,.
Nc1ncnc2c1ncn2[C@@H]1CCCO1,-2%,9%
O=C(O)c1ccncc1.O=C(O)c1ccncc1.[Cl][Pt]([Cl])([Cl])[Cl],-4%[11.4 µM],13%[11.4 µM]
C=CCN1c2ccccc2[C@]23C[C@@H](C(=O)OC)N(S(=O)(=O)CCCC)C2=NC(C(=O)OC)=C(C(=O)OC)[C@H]13,-2%[11.4 µM],.
O=S(=O)(O)c1ccc(N=Nc2ccc3c(S(=O)(=O)O)cccc3c2O)c2ccccc12,1%[11.4 µM],-3%[11.4 µM]
SMILES,ALOX12 inhib,15-hLO-2 inh
O=C(CSc1nnnn1-c1ccccc1)Nc1nsc(-c2ccc(Cl)cc2)n1,-3%,6%[2.29 µM]
O=C(O)C1=CC(=C(c2ccc(O)c(C(=O)O)c2)c2ccc(O)c(C(=O)O)c2)C=CC1=O,?,7.9µM*
CC1CCN(c2ccc(NC(=S)NC(=O)c3ccc(-c4cccc([N+](=O)[O-])c4)o3)cc2)CC1,-18%,?
O=C(NC(=S)NCCc1ccccc1)c1ccccc1,18µM*,13µM*
C=CCN1CCc2c(cc(O)c(O)c2Cl)[C@H](c2ccccc2)C1,-21%,?
c1ccc(-n2nnnc2Oc2cccc3cccnc23)cc1,9%,5%
C=CCNC(=S)N/N=C/c1ccc(-c2cc(Cl)ccc2Cl)o1,-7%,?
c1ccc(C2=Nc3ccccc3SC2c2nc3ccccc3[nH]2)cc1 (centres undefined),?,25µM*
Cc1ccc(S(=O)(=O)c2c(N)n(/N=C/c3ccco3)c3nc4ccccc4nc23)cc1,-24%,-25%
CCN(CC)c1ccc(/C=N/NC(=S)NCc2ccccc2)cc1,25µM*,?
CCOC(=O)C1=C(Cc2ccc(Cl)cc2)C(=O)c2ccccc2C1=O,?,10µM*
CC1(COc2ccc(C[C@H]3SC(=O)NC3=O)cc2)CCCCC1,1%,-3%
CC1=C/C(=C(/c2ccc(O)c(C)c2)c2ccccc2C(=O)O)C=CC1=O,-25%[11.4 µM],-22%[11.4 µM]
O=C(NCc1ccccc1)c1ccc(Cc2nc3ccccc3[nH]2)cc1,-5%,.
CCCOc1ccc(C2NC(=S)NC(c3ccccc3)=C2C(=O)Nc2ccc(C)cc2)cc1OC (centres undefined),14µM*,.

# High-throughput results deposited in PubChem BioAssay by National Center for Advancing Translational Sciences (NCATS).
